According to PubChem BioAssay AID651658 (Broad Institute, 2012):
In all, about 340,000 compounds went through this assay and about 5,100 (1.5%) were called active.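 The calls were made as follows: active = mean Tm shift, scaled 0 neutral to 100 positive control, at about 1.3% or above, every replicate too (limit read from the data); inconclusive = no clear call, values can overlap the other calls; inactive = the rest.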 The list comes from a sample in which actives are over-represented; it also holds similar structures and randomly drawn compounds.

Biological target: Fibroblast growth factor 22 (Homo sapiens) (UniProt Q9HCT0)
Assay: FGF22 ligand-induced thermal stabilization – biophysical, thermal shift, single point, FGF22 synaptogenesis inhibitor project, primary screen (AID 651658)
Details: recombinant FGF22 thermal shift, SYPRO orange fluorescence; at 9.99 µM; hits give high values; percent of sucrose octasulfate shift, DMSO zero

Chain of Fibroblast growth factor 22 (Homo sapiens) (Q9HCT0 whole entry, looked up): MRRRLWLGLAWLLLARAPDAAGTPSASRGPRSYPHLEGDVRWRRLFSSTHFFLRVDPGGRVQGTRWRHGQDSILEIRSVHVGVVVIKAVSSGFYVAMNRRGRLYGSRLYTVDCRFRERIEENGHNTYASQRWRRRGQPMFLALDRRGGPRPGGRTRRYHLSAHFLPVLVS

| SMILES | activity (Tm shift, normalised) |
| --- | --- |
| O=C(CCC(=O)c1cccs1)Nc1nc2ccccc2s1 | 0.414% (inactive) |
| CCN(C(=O)CSc1nc2ccccc2n1CC)C1CCS(=O)(=O)C1 (stereo unspecified) | 0.234% (inactive) |
| O=C(NCCc1c[nH]c2ccc(Cl)cc12)c1ccc([N+](=O)[O-])cc1 | -0.153% (inactive) |
| CCOc1ccc2sc(NS(=O)(=O)c3ccc(N)cc3)nc2c1 | 0.571% (inactive) |
| O=C(Nc1ccc(C(F)(F)F)cc1)N[C@@H]1CC[C@H](CC(=O)N2CCCCC2)O[C@H]1CO | -0.164% (inactive) |
| C[C@@H]1CCCCO[C@@H](CN(C)Cc2ccc(C(=O)O)cc2)[C@H](C)CN([C@H](C)CO)C(=O)c2cc(NS(=O)(=O)c3cccs3)ccc2O1 | -0.274% (inactive) |
| O=C(C[C@H]1C[C@H]2c3cc(NC(=O)C4CCOCC4)ccc3O[C@H]2[C@@H](CO)O1)NCCN1CCCCC1 | 0.018% (inactive) |
| CC(C)Cn1c(N2CCN(C(=O)/C=C/c3ccccc3)CC2)nc2ccccc21 | -0.183% (inactive) |
| COc1ccc(CN(C)C[C@H]2OCCCC[C@@H](C)Oc3ccc(NS(=O)(=O)c4ccccc4)cc3C(=O)N([C@@H](C)CO)C[C@@H]2C)cc1 | 0.068% (inactive) |
| Cc1ccc(S(=O)(=O)NCCC(=O)Nc2ccc(C)c(Cl)c2)cc1C | 1.75% (active) |
| O=C1c2cccc3c([N+](=O)[O-])ccc(c23)C(=O)N1CC1CCCO1 (stereo unspecified) | 0.06% (inactive) |
| COC(=O)c1cccc(N(CC(=O)NCC2CCCO2)C(=O)CCC(=O)Nc2cc(C)on2)c1 (stereo unspecified) | 43% (active) |
| Cc1ccc(C(=O)NC(=S)Nc2ccc(N3CCOCC3)cc2)cc1 | -0.25% (inactive) |
| COc1ccccc1OCCOc1ccc(/C=C2\C(=N)N3N=C(C)SC3=NC2=O)cc1 | -0.133% (inactive) |
| C[C@H](CO)N1C[C@H](C)[C@H](CN(C)Cc2ccc(C(=O)O)cc2)OCc2cn(nn2)CCCC1=O | -0.002% (inactive) |
| CC(C)NC(=O)Nc1ccc2c(c1)C(=O)N([C@H](C)CO)C[C@H](C)[C@@H](CN(C)Cc1ccc3c(c1)OCO3)OCCCC[C@H](C)O2 | -0.249% (inactive) |
| N#C[C@@H]1[C@@H](c2ccccc2)[C@@H](CO)N1C(=O)c1cc(Cl)cc(Cl)c1 | -0.146% (inactive) |
| C[C@H]1CN([C@@H](C)CO)C(=O)c2cc(-c3ccccc3)cnc2O[C@H]1CN(C)C(=O)C1CCOCC1 | 0.036% (inactive) |
| O=C(N/N=C/c1ccc([N+](=O)[O-])cc1)c1c[nH]c2ccccc12 | 1.58% (active) |
| COc1cc(C(=O)Nn2c(CC(C)C)nc3ccccc3c2=O)cc(OC)c1OC | 0.375% (inactive) |
| CN1C[C@H](O)COC[C@H]2O[C@H](CC(=O)NC3CCC3)CC[C@@H]21 | 0.225% (inactive) |
| O=C(NN=Cc1ccc([N+](=O)[O-])cc1)C1CC1 | -0.001% (inactive) |
| CCc1ccccc1NC(=O)CN(C)C(=O)c1cc(C2CC2)nn1-c1ccccc1 | 0.146% (inactive) |
| O=C(CN1CCCCCC1)Nc1ccc(Br)cc1[N+](=O)[O-] | -0.021% (inactive) |
| CC=Cc1ccc2n(c1=O)C[C@@H]1[C@@H](CO)[C@H](C(=O)N[C@@H](C)c3ccccc3)[C@H]2N1Cc1ccncc1 (mixture of isomers) | -0.334% (inactive) |
| COc1ccc2c3c([nH]c2c1)[C@H](CO)N(C(=O)c1ccccc1)CC31CCN(S(=O)(=O)c2cccs2)CC1 | -0.133% (inactive) |

| SMILES | activity (Tm shift, normalised) |
| --- | --- |
| Cc1cc(C)n(S(=O)(=O)c2cccc([N+](=O)[O-])c2)n1 | -0.005% (inactive) |
| C[C@@H]1CN([C@@H](C)CO)C(=O)c2cccc(NC(=O)Nc3ccc(C(F)(F)F)cc3)c2O[C@@H]1CN(C)S(=O)(=O)c1ccc(F)cc1 | -0.433% (inactive) |
| Cc1ccc(NC(=O)CC(=O)Nc2ccc(C)cc2)cc1 | 43.3% (active) |
| CCOc1ccc(NC(=O)CC2C(=O)N(c3ccccc3)C(=O)N2CCOC)cc1 (stereo unspecified) | -0.014% (inactive) |
| COc1ccc2c3c([nH]c2c1)[C@H](CO)N(C(=O)c1ccccc1)CC31CN(C(=O)Nc2cccc(F)c2)C1 | 0.15% (inactive) |
| COc1ccc2c3c(n(C)c2c1)[C@@H](CO)N(C(=O)C1CC1)CC31CN(C(=O)C2CCOCC2)C1 | -0.006% (inactive) |
| S=C(c1ccc(-c2ccccc2)o1)N1CCCCC1 | 43.4% (active) |
| CCc1nnc(NC(=O)c2cccc(S(=O)(=O)N(C)c3ccc(OC)cc3)c2)s1 | 0.249% (inactive) |
| COc1cccc(S(=O)(=O)N2CC3(CCN(C)CC3)c3c(n(C)c4cc(OC)ccc34)[C@H]2CO)c1 | 0.01% (inactive) |
| O=C(N[C@@H]1C=C[C@H](CC(=O)N2CCCCC2)O[C@H]1CO)c1cccc(F)c1 | 2.12% (active) |
| CCOC(=O)c1c(NC(=S)NC(=O)/C=C/c2cccs2)sc(C)c1C | 0.207% (inactive) |
| CN1c2ccc(-c3ccccc3F)cc2[C@@H]2[C@@H](CCN2C(=O)CN2CCOCC2)[C@H]1CO | -0.099% (inactive) |
| COCC(=O)Nc1ccc2c(c1)[C@H]1C[C@@H](CC(=O)NCc3ccccc3F)O[C@H](CO)[C@H]1O2 | -0.327% (inactive) |
| C/C=C/c1ccc([C@@H]2[C@@H](CO)N(C(=O)c3ccccc3)C23CN(C(C)=O)C3)cc1 | -0.191% (inactive) |
| O=C(Nc1ccccc1)Nc1nc2ccccc2s1 | 43.2% (active) |
| Brc1cc(/C=N/n2cnnc2)oc1Br | -0.235% (inactive) |
| COc1ccccc1-c1cnc2c(c1)C(=O)N([C@@H](C)CO)C[C@H](C)[C@H](CN(C)CC1CCOCC1)O2 | 0.358% (inactive) |
| C[C@@H]1CN([C@H](C)CO)C(=O)c2cc(NS(=O)(=O)c3ccccc3)ccc2O[C@@H](C)CCCCO[C@H]1CN(C)C(=O)C1CCCCC1 | -0.338% (inactive) |
| O=C(NCC[C@H]1CC[C@@H](NC(=O)C2CCCC2)[C@@H](CO)O1)c1cc(Cl)cc(Cl)c1 | 0.127% (inactive) |
| CCS(=O)(=O)N1CCC2(CC1)CN(Cc1ccc3c(c1)OCO3)[C@H](CO)c1[nH]c3cc(OC)ccc3c12 | 0.042% (inactive) |
| Cn1c(SCC(=O)Nc2nccs2)nnc1-c1cccnc1 | -0.089% (inactive) |
| COc1ccc(-n2nc(C(=O)NCC(=O)N3CCN(c4ccccc4OC)CC3)c3ccccc3c2=O)c(OC)c1 | -0.112% (inactive) |
| CC(=O)c1ccccc1OCc1ccc(C(=O)c2ccccc2)cc1 | -0.1% (inactive) |
| CCc1nc2ccccc2c(C(=O)OC2CCCCC2=O)c1C (stereo unspecified) | 0.135% (inactive) |
| Cc1ccc(C(=O)N/C(=C/c2cccs2)C(=O)NCC2CCCO2)cc1 (stereo unspecified) | 42.9% (active) |
| CCCC(=O)Nc1ccc2c(c1)OC[C@H](C)N(CCC(F)(F)F)C[C@@H](C)[C@H](OC)CN(C)C2=O | -0.05% (inactive) |

| SMILES | activity (Tm shift, normalised) |
| --- | --- |
| CCCN1C[C@@H](C)[C@@H](OC)CN(C)C(=O)c2cc(NC(=O)CC(F)(F)F)ccc2OC[C@H]1C | 0.002% (inactive) |
| COc1cccc(NC(=O)Nc2ccc(F)cc2)c1 | 45.2% (active) |
| COc1cccc(CNC(=O)c2n[nH]c3ccccc23)c1 | 0.239% (inactive) |
| Cc1ccc(NC(=O)CSc2nc(CSc3ccc(C)cc3)cc(=O)[nH]2)cc1 | 44% (active) |
| N#C[C@@H]1[C@H](c2ccc(C#CC3CCCCC3)cc2)[C@@H](CO)N1S(=O)(=O)c1ccccc1 | 0.098% (inactive) |
| O=C1C=CCCN1C(=O)/C=C/c1ccc(F)cc1 | 1.39% (active) |
| O=C(NCc1ccccc1)[C@H]1CCCN1C(=O)[C@H]1CCCN1C(=O)N1CCOCC1 | 0.083% (inactive) |
| CCOc1cc(NC(=O)Nc2ccccc2)c(OCC)cc1NC(=O)CC | -0.075% (inactive) |
| COc1cc(OC)cc(-c2nc3ccccc3c(=O)n2NC(=O)c2cccnc2Cl)c1 | 0.323% (inactive) |
| Cc1cccc(NC(=O)Nc2ccc3c(c2)OCO3)n1 | 43.6% (active) |
| COc1cccc(S(=O)(=O)N[C@H]2C=C[C@H](CC(=O)NCc3ccc(Cl)cc3)O[C@@H]2CO)c1 | 0.005% (inactive) |
| CCCNC(=O)C[C@H]1CC[C@@H]2[C@H](COC[C@H](O)CN2S(=O)(=O)c2ccccc2F)O1 | -0.049% (inactive) |
| C[C@@H]1CN([C@H](C)CO)S(=O)(=O)c2ccc(C3=CCCC3)cc2O[C@@H]1CN(C)C(=O)C1CCC1 | 0.141% (inactive) |
| C[C@@H]1CN([C@H](C)CO)C(=O)c2cc(C3=CCCC3)cnc2O[C@@H]1CN(C)C(=O)Nc1ccc(F)cc1 | -0.106% (inactive) |
| CO[C@@H]1CN(C)C(=O)c2cc(NC(=O)c3ccccc3F)ccc2OC[C@H](C)N(C(C)=O)C[C@@H]1C | 0.052% (inactive) |
| O=C(CCN1CCCCC1)N[C@H]1CC[C@H](CCNS(=O)(=O)c2ccc(F)cc2)O[C@@H]1CO | 0.837% (inactive) |
| COc1ccccc1N(CC(=O)Nc1ccccc1C(=O)N1CCCC1)S(C)(=O)=O | 41.8% (inactive) |
| CCc1ccccc1NC(=O)Cc1cn(C)c2ccccc12 | 43.6% (active) |
| CNC(=O)C[C@H]1C(=O)N(Cc2ccccc2)C[C@@H]1CSC | 0.23% (inactive) |
| O=C(COc1ccc(Cl)cc1)NCc1nnc(SCC(=O)NCC2CCCO2)o1 (stereo unspecified) | 42.9% (active) |
| Cc1ccc(SCCC(=O)NCc2ccccn2)cc1 | 0.257% (inactive) |
| C/C(=N\OC(=O)c1ccccc1)c1c(C)nc2cc(C)ccn12 | 44.6% (active) |
| CCCSc1ccc([C@H]2N[C@@](Cc3ccccc3)(C(=O)OC)[C@H]3C(=O)N(C)C(=O)[C@@H]23)cc1 | 0.041% (inactive) |
| O=C(COC(=O)c1ccc(O)cc1O)NNC(=O)c1cccs1 | 0.153% (inactive) |
